This is an account of results in PubChem BioAssay (EPA / NIEHS).

A short description of test [1]: CCTE_Shafer_MEA_dev_AB: CCTE's Alamar Blue Assay for Cytotoxicity in the Neural Network Formation Assay, Shafer Lab (AID 2284083; active = hit-call score of the fitted dose curve at least 0.9, where 1 is the maximum;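 note: resazurin reduction fluorescence as viability of cultured neurons; twelve days of exposure from plating with re-dosing on DIV 5 and 9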). The method, boiled down: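 Cytotoxicity companion to the developmental MEA: primary rat cortical neurons, 12-day exposure starting day 0, compound refreshed DIV 5 and 9; resazurin fluorescence, fitted against DMSO vehicle.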
Test [2] can be described thus: CCTE_Shafer_MEA_dev_mutual_information_norm: CCTE's Neural Network Formation Assay for Mutual Information Normalization, Shafer Lab (AID 2284091).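 For AC50: mutual information between electrodes summarised as area under curve across four recording days; potency is for a decrease in mutual information relative to DMSO.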 The method, boiled down: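 Developing rat cortical networks on 16-electrode MEA wells are treated throughout formation (DIV 0–12). Shared electrode information is recorded four times, converted to area-under-curve, and fitted for decreases against DMSO vehicle.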

The nature of test [3]: CCTE_Shafer_MEA_dev_correlation_coefficient_mean: CCTE's Neural Network Formation Assay for Mean Correlation Coefficient, Shafer Lab (AID 2284093).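 For AC50: well mean pairwise spike train correlation integrated as AUC over recording days 5 to 12; potency fitted for loss of correlation relative to DMSO vehicle wells.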 The method, boiled down: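 Extracellular firing from rat cortical networks on 48-well MEAs, DMSO-referenced, negative fitting direction. Compound present from plating to DIV12; mean pairwise correlation per well integrated over DIV5–12 recordings by trapezoidal AUC.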

Test [4] can be described thus: CCTE_Shafer_MEA_acute_AB: CCTE's Alamar Blue Assay for Cytotoxicity in the Neural Acute Assay, Shafer Lab (AID 2284069; active = hit-call score of the fitted dose curve at least 0.9, where 1 is the maximum;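 note: active compounds lower the viability signal compared with DMSO wells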). The essentials:
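Cytotoxicity endpoint for acute MEA exposures of primary rat cortical neurons on day 13 or 15. Resazurin reduction is read fluorescently at 544/590 nm, with DMSO as the negative-control baseline.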

Test [5] is described as follows: CCTE_Shafer_MEA_acute_LDH: CCTE's Lactate Dehydrogenase Assay for Cytotoxicity in the Neural Acute Assay, Shafer Lab (AID 2284086; active = hit-call score of the fitted dose curve at least 0.9, where 1 is the maximum;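 note: active means LDH release rises above DMSO vehicle level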). The essentials: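 Primary rat cortical neurons on 48-well MEA plates, treated on day 13 or 15 post-plating. After the 40-min recording with compound, medium LDH release was read by absorbance at 490 nm. Gain of signal was fitted against DMSO negative control.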

A short description of test [6]: IUF_NPC1b_proliferation_BrdU_72hr: Leibniz Research Institute for Environmental Medicine (IUF) 72-hour Neural Progenitor Cell Bromodeoxyuridine (BrdU) Proliferation Assay (NPC1b) (AID 2284207). The method, boiled down: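 Proliferation of primary human neural progenitor cells: 72 h compound treatment at 37C, 5% CO2, pH 7.2-7.6, in EGF/FGF-containing medium. Readout is BrdU uptake (last 16 h) by chemiluminescent ELISA, normalised to DMSO.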

Each structure is given as a SMILES string. Inconclusive results are not listed. A structure can be active in one record and inactive in another. Active and inactive are the calls of the source. Rule for the calls, unless noted: active = hit-call score of the fitted dose curve at least 0.9, where 1 is the maximum; inactive = score below 0.9.

Regarding `O=P(O)(O)CCC(F)(F)C(F)(F)C(F)(F)C(F)(F)C(F)(F)C(F)(F)C(F)(F)C(F)(F)F`, the AC50 is 8.79 µM (active) in test [1], 4.31 µM (active) in test [2] and 6.27 µM (active) in test [3].
On to `OCC(CO)(CBr)CBr`, for which the result in test [4] and in test [5] was inactive.
As for `O=C(O)C(F)(F)OC(F)(F)C(F)(F)OC(F)(F)C(F)(F)OC(F)(F)C(F)(F)C(F)(F)C(F)(F)F`, the result in test [1], in test [2] and in test [3] was inactive.
Turning to `COC(=O)C(F)(F)C(F)(F)C(F)(F)F`, the compound was classed as inactive in test [2] and in test [3].
`NC(C(F)(F)F)C(F)(F)F`: the compound was called inactive in test [1], in test [2] and in test [3].
On to `O=CC(F)(F)C(F)(F)C(F)(F)C(F)F`, for which the outcome in test [2] and in test [3] was inactive.
Turning to `CN(CCO)S(=O)(=O)C(F)(F)C(F)(F)C(F)(F)C(F)(F)C(F)(F)C(F)(F)C(F)(F)C(F)(F)F`, the call in test [2] and in test [3] was inactive.
As to `O=C1NS(=O)(=O)c2ccccc21`, the result in test [5], in test [2], in test [3] and in test [6] was inactive.
For the compound `COC(=O)C(F)(F)C(F)(F)C(F)(F)C(F)(F)C(F)(F)F`, the call in test [2] and in test [3] was inactive.
`O=C(OC(=O)C(F)(F)C(F)(F)F)C(F)(F)C(F)(F)F`: the call in test [1], in test [2] and in test [3] was inactive.
Turning to `Oc1ccc(Cc2ccccc2O)cc1`, the compound was classed as inactive in test [4] and in test [5].
For the compound `O=C(CC(=O)C(F)(F)C(F)(F)C(F)(F)F)c1cccs1`, the values for the AC50 in test [1] and in test [3] were 9.02 µM (active) and 7.75 µM (active), respectively. Moreover, the compound was classed as inactive in test [2].
Turning to `OCC(F)(F)C(F)(F)C(F)(F)C(F)(F)C(F)(F)C(F)(F)C(F)(F)C(F)(F)C(F)(F)C(F)(F)C(F)(F)F`, the AC50 is 18.9 µM (active) in test [1], 4.61 µM (active) in test [2] and 8.06 µM (active) in test [3]. The result in test [1], in test [2] and in test [3] was inactive.
